This is an account of results in PubChem BioAssay (NCI).

This is part of a sample that, as a whole, favours compounds with a hit. Of some 83,000 tested, about 20% had one in any assay.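 Treatment: one concentration, 48 hours, 96-well format. Scoring: percent growth, with anything below 10 considered active.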 Unmarked numbers belong to inactive results. Activity calls are given as the source filed them.

Among the test systems are EKVX NSCLC; SN12C renal; UO-31 renal; ACHN renal; CAKI-1 renal; A498 renal; CCRF-CEM leukemia; MOLT-4 leukemia; SR leukemia; RPMI-8226 leukemia; OVCAR-8 ovarian; OVCAR-5 ovarian; OVCAR-4 ovarian; SK-OV-3 ovarian; IGROV1 ovarian; OVCAR-3 ovarian; HS 578T breast; NCI/ADR-RES ovarian; T-47D breast; TK-10 renal.
Test in all cases: NCI-60 one-dose screen, 48 h (100 = growth as untreated, 0 = no growth, -100 = all killed)
Holding throughout (settings): 10 µM unless noted

Take `Nc1ncc(-c2ccc3ncnc(N4CCc5cc(F)c(Cl)cc54)c3c2)cc1CO`: the growth in the assay with EKVX NSCLC was -15.8% (active); in the assay on SN12C renal it was 14.7%; in the assay with UO-31 renal, 6.11% (active); with ACHN renal, 5.95% (active); in the assay on CAKI-1 renal, 2.97% (active); in the assay on A498 renal it was -64% (active). The growth with CCRF-CEM leukemia was 6.14% (active); with MOLT-4 leukemia, -14.6% (active); in the assay with SR leukemia it was -6.6% (active); in the assay on RPMI-8226 leukemia it was -25.4% (active); with OVCAR-8 ovarian it was 12.5%; in the assay on OVCAR-5 ovarian, 19.9%. In addition, the growth with OVCAR-4 ovarian is 8.51% (active); in the assay on SK-OV-3 ovarian, -18.4% (active); with IGROV1 ovarian, -54.7% (active); with OVCAR-3 ovarian it was -19.8% (active); in the assay on HS 578T breast, -18% (active); with NCI/ADR-RES ovarian, 9.17% (active). The growth in the assay with T-47D breast is 0.798% (active).

With `Nc1nc(N)c2c(n1)NC(c1ccc(C(F)(F)F)cc1)CC(c1ccc(Nc3nc(NCCO)nc(Nc4ccc(Cl)cc4)n3)cc1)=N2` (configuration not stated), the growth with EKVX NSCLC was -47.3% (active); with SN12C renal, -40.2% (active); with UO-31 renal, -48.6% (active); with TK-10 renal it was 91.1%; in the assay with ACHN renal, -90.2% (active); in the assay on CAKI-1 renal it was -88.1% (active). Also, the growth was -5.25% (active) with CCRF-CEM leukemia; -15.2% (active) in the assay with MOLT-4 leukemia; -31.7% (active) in the assay with SR leukemia; -36.9% (active) with RPMI-8226 leukemia; -26.1% (active) in the assay with OVCAR-8 ovarian; -88.7% (active) in the assay on OVCAR-5 ovarian. Moreover, the growth in the assay on SK-OV-3 ovarian was -26% (active); in the assay on IGROV1 ovarian it was -67.7% (active); with OVCAR-3 ovarian it was -20.9% (active); in the assay with NCI/ADR-RES ovarian it was -29.3% (active); with T-47D breast, 36%.

`C=C1CC[C@H]2[C@@](C)(CCC3OC(c4ccc(OCc5cn(C6CC(OC(C)=O)C(OC(C)=O)C(COC(C)=O)O6)nn5)cc4)OC[C@]32C)[C@@H]1/C=C/C1=CCOC1=O` (some centres not stated): the growth in the assay with EKVX NSCLC was 52.3%; in the assay on SN12C renal it was 67.5%; in the assay on UO-31 renal, 57.7%; in the assay on TK-10 renal, 119%; with ACHN renal, 72.7%; with CAKI-1 renal, 77%. For the same compound, the growth in the assay with CCRF-CEM leukemia is 65.7%; in the assay with SR leukemia, 51%; in the assay with RPMI-8226 leukemia it was 41.2%; in the assay with OVCAR-8 ovarian, 81.8%; in the assay on OVCAR-5 ovarian it was 97.4%; with OVCAR-4 ovarian, 72.7%. The growth in the assay with SK-OV-3 ovarian is 103%; in the assay on IGROV1 ovarian, 89.2%; in the assay with OVCAR-3 ovarian, 81.9%; with HS 578T breast, 75.7%; in the assay with NCI/ADR-RES ovarian, 92.8%; with T-47D breast, 40%.

Take `Cc1cc2nc3c4cc(Cl)ccc4n(CC(=S)NCCN(C)C)c3nc2cc1C`: the growth with EKVX NSCLC is 4.02% (active); with SN12C renal it was 40.9%; with UO-31 renal it was -68.1% (active); in the assay on TK-10 renal, 55.6%; in the assay on ACHN renal, -96.4% (active); in the assay with CAKI-1 renal, -92.3% (active). Also, the growth with CCRF-CEM leukemia is -49.3% (active); in the assay on MOLT-4 leukemia, -60.3% (active); in the assay on SR leukemia it was -43.8% (active); in the assay with RPMI-8226 leukemia it was -19.6% (active); in the assay on OVCAR-8 ovarian, -66.9% (active); with OVCAR-5 ovarian, -42.6% (active). The growth was -24.1% (active) with OVCAR-4 ovarian; -16.4% (active) in the assay with SK-OV-3 ovarian; -74% (active) in the assay with IGROV1 ovarian; -47% (active) in the assay with OVCAR-3 ovarian; 51.4% in the assay with HS 578T breast; -56.4% (active) in the assay with NCI/ADR-RES ovarian. In the assay with T-47D breast, the growth was 61.7%.

For the compound `COc1cc(N=Cc2sc(Nc3nccs3)nc2O)cc(OC)c1OC`, the growth in the assay on EKVX NSCLC is 82.2%; in the assay with SN12C renal, 94.7%; in the assay on UO-31 renal it was 59%; with TK-10 renal, 224%; in the assay on ACHN renal, 86%; in the assay on CAKI-1 renal it was 69%. Further, the growth in the assay on CCRF-CEM leukemia is 72%; in the assay on MOLT-4 leukemia, 78.2%; with SR leukemia, 63.9%; in the assay with RPMI-8226 leukemia, 81.6%; in the assay on OVCAR-8 ovarian it was 81.2%; with OVCAR-5 ovarian, 103%. For the same compound, the growth with SK-OV-3 ovarian was 104%; in the assay on IGROV1 ovarian it was 66%; in the assay with OVCAR-3 ovarian, 82.8%; in the assay on HS 578T breast it was 80.5%; in the assay with NCI/ADR-RES ovarian, 78.4%; with T-47D breast, 89.3%.

For the compound `COc1cc(/C=C/C(=O)c2ccc(C)cc2)ccc1Oc1nc(NCCO)nc(N2CCOCC2)n1`, the growth in the assay with EKVX NSCLC is 67.8%; in the assay with SN12C renal, 74%; in the assay with UO-31 renal, 51.5%; with TK-10 renal, 125%; in the assay on ACHN renal it was 55.7%; in the assay with CAKI-1 renal it was 50.4%. Moreover, the growth in the assay on CCRF-CEM leukemia is 3.44% (active); in the assay on SR leukemia, -3.65% (active); in the assay with RPMI-8226 leukemia, -18.3% (active); with OVCAR-8 ovarian, 76.1%; with OVCAR-5 ovarian, 83.6%; in the assay on OVCAR-4 ovarian, 80.6%. Further, the growth with SK-OV-3 ovarian is 95.9%; in the assay with IGROV1 ovarian it was 53.9%; in the assay on OVCAR-3 ovarian it was 75.1%; with HS 578T breast, 79.9%; with NCI/ADR-RES ovarian, 54.1%; in the assay with T-47D breast, 92.4%.

Regarding `COc1cccc(OC)c1-c1nnn(C)c1C(=S)N1CCN(c2ccc([N+](=O)[O-])cc2Cl)CC1`, the growth in the assay on EKVX NSCLC was 83.6%; in the assay on SN12C renal, 93.6%; in the assay on UO-31 renal, 58.7%; in the assay on TK-10 renal, 105%; in the assay with ACHN renal it was 92.2%; in the assay on CAKI-1 renal it was 78.9%. Besides, the growth in the assay on CCRF-CEM leukemia is 91.7%; with MOLT-4 leukemia, 78%; in the assay with SR leukemia, 87.1%; with RPMI-8226 leukemia, 77.5%; in the assay on OVCAR-8 ovarian, 95.4%; with OVCAR-5 ovarian it was 91.6%. Also, the growth was 91.9% in the assay with OVCAR-4 ovarian; 110% with SK-OV-3 ovarian; 78.1% in the assay with IGROV1 ovarian; 112% in the assay with OVCAR-3 ovarian; 95% with HS 578T breast; 93.6% in the assay on NCI/ADR-RES ovarian. In addition, in the assay with T-47D breast, the growth is 101%.

On to `COc1ccc(/C=C2\SC(=Nc3cc(C)[nH]n3)NC2=O)cc1`, for which the growth is 91.5% in the assay on EKVX NSCLC; 96% in the assay with SN12C renal; 75.3% with UO-31 renal; 102% with TK-10 renal; 88.1% in the assay on ACHN renal; 83.4% in the assay with CAKI-1 renal. Also, the growth is 86.7% with CCRF-CEM leukemia; 82% in the assay with SR leukemia; 88.2% with RPMI-8226 leukemia; 103% in the assay on OVCAR-8 ovarian; 90.3% in the assay on OVCAR-5 ovarian; 97.4% in the assay with OVCAR-4 ovarian. Moreover, the growth was 85.7% in the assay on SK-OV-3 ovarian; 97.3% in the assay with IGROV1 ovarian; 104% with OVCAR-3 ovarian; 98.3% with NCI/ADR-RES ovarian; 85.2% in the assay on T-47D breast.

On to `N#Cc1ccc(C(=O)CSc2nc(Nc3ccc(S(N)(=O)=O)cc3)c3ccccc3n2)cc1`, for which the growth in the assay with EKVX NSCLC was 104%; in the assay on SN12C renal, 100%; in the assay with UO-31 renal, 95.6%; in the assay on TK-10 renal, 110%; in the assay with ACHN renal, 108%; in the assay with CAKI-1 renal, 102%. The growth with CCRF-CEM leukemia was 94.7%; with SR leukemia it was 95.9%; with RPMI-8226 leukemia, 101%; in the assay on OVCAR-8 ovarian, 109%; in the assay with OVCAR-5 ovarian it was 110%; in the assay with SK-OV-3 ovarian, 116%. Also, the growth with IGROV1 ovarian was 110%; with OVCAR-3 ovarian, 119%; in the assay on HS 578T breast it was 103%; in the assay with NCI/ADR-RES ovarian, 111%; with T-47D breast it was 103%.
